Each structure is given as a SMILES string. “And” between values parts separate entries of the source, which are not always exact repeats. Equal values may be shown once. Unmarked numbers belong to inactive results. Inconclusive results are not listed. The source made the active and inactive calls. Unless noted, calls come from the whole dose curve; as a rule, active = well fitted curve in either direction with a large enough effect (not every such curve was filed as active); inconclusive = small, poorly fitted or top-dose-only effect, or another doubt; inactive = flat fitted curve, though single readings scatter. A value given as a limit tells only on which side of the number the result lay.

The nature of experiment [1]: AP1 Signaling Pathway (AID 357).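 Note: ME-180 reporter cells stimulated with EGF at its EC50 level; % is set by controls: 0 for no effect and ±100 for the full control effect.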 In outline:
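A ratiometric CCF4 readout (405 nm excitation; 460 and 530 nm emission) quantified AP-1-driven beta-lactamase in ME-180 cells after 5 h with compound and EC50 EGF; AC50 values were derived for activators and inhibitors.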

Experiment [2] in a line: Cell Viability - BJ (AID 421; calls by dose curve;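 note: potency is the fitted concentration of half-maximal effect; cells exposed to compound for 40 hours at 37 °C before readout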). The note with it: BJ fibroblast viability, qHTS. An outline of the steps:
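Quantitative HTS: ATP depletion in BJ cells after 40 hr compound exposure in complete culture medium, detected with CellTiter-Glo; AC50 from standard Hill fits.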

Experiment [3] in a line: Cell Viability - HepG2 (AID 433; calls by dose curve; note: potency is the fitted concentration of half-maximal effect). The note with it: qHTS. In outline:
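HepG2 cells, 1500 per well, treated 40 hr at 37 °C in complete medium; viability from intracellular ATP by CellTiter-Glo luminescence. Normalized to DMSO and 100 uM tamoxifen; AC50 from Hill fit of qHTS concentration-response.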
(Quantitative high-throughput screening tests each substance at several concentrations.)

A short description of experiment [4]: Cell Viability - MRC5 (AID 434; calls by dose curve;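 note: potency is the fitted concentration of half-maximal effect; potency reflects cytotoxicity seen as loss of intracellular ATP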). The note with it: MRC5 lung fibroblast viability, qHTS. In outline: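 ATP luminescence read-out (CellTiter-Glo, 20 min RT) after 40 hr, 37 °C compound exposure of 1500 MRC5 cells/well. Data normalized to DMSO (basal) and 100 uM tamoxifen (100% inhibition); AC50 from standard Hill equation.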
Experiment [5] can be described thus: Stat Signaling Pathway (AID 446).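 Note: ME-180 cervical cancer cells given 40 pM IL-6 alongside compound; SIE-controlled beta-lactamase reporter measured as 460/530 nm FRET emission ratio; % is set by controls: 0 for no effect and ±100 for the full control effect.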 An outline of the steps:
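Overnight-plated ME-180 cells bearing a STAT Inducible Element beta-lactamase reporter; 5 h co-exposure to compound and 40 pM IL-6; values normalized to 300 pM IL-6 and 125 nM JAK inhibitor controls.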

The target in experiment [6] is Glucocorticoid receptor (Homo sapiens) (UniProt P04150). As to the kind of experiment: GR-GFP Redistribution (AID 450;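 active = compounds whose dose series gives a full or clear partial fitted curve of increased nuclear translocation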; note: potency is the fitted concentration of half-maximal effect). Conditions: U2OS GR-GFP nuclear translocation, laser cytometry, 2 h.
The target of experiment [7] is Mitogen-activated protein kinase 10 (Mus musculus) (UniProt Q61831). As to the kind of experiment: JNK3 AlphaScreen Assay (AID 530).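 Note: kinase came from lysate of stimulated human HepG2 cells; signal reports phosphorylation of biotinylated GST-cJun 1-79 at Ser73 with 10 µM ATP; % is set by controls: 0 for no effect and ±100 for the full control effect.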 An outline of the steps: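 HepG2 lysate (IL-1b/TNFa pre-activated) + biotin-GST-cJun 1-79 + anti-pSer73 cJun; cpd titration, 15 min RT; ATP 10 uM start; Tris pH 7.6, MgCl2, DTT, vanadate; beads in EDTA buffer; AlphaScreen.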
Experiment [8] can be described thus: Cell Viability - N2a (AID 540; active = well fitted curve in the direction sought with a large enough effect; an effect the other way counts as inactive or inconclusive;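 note: plate controls were DMSO alone for no effect and tamoxifen control for full effect; nearly all actives have a fitted effect of over 45% in size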). Conditions: N2a mouse neuroblastoma cell viability; activity change, negative = cytotoxicity: at 92.2 µM (top of the series). In outline:
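N2a mouse neuroblastoma, 1500 cells/well, 5 hr settle; compound 40 hr, 37 °C; CellTiter-Glo 20 min RT; luminescence; Hill-fit AC50.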

A short description of experiment [9]: Cell Viability - SH-SY5Y (AID 544; active = well fitted curve in the direction sought with a large enough effect; an effect the other way counts as inactive or inconclusive; note: nearly all actives have a fitted effect of over 55% in size; note: potency is the fitted concentration of half-maximal effect;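 for viability change, negative = cytotoxic: 0% = DMSO alone and -100% = 100 µM tamoxifen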). The note with it: SH-SY5Y neuroblastoma cell viability; viability change, negative = cytotoxic: at 92.2 µM (top of the series). In outline: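 SH-SY5Y, 1500 cells/well, 5 hr pre-incubation 37 °C; cpd 40 hr 37 °C; CellTiter-Glo 20 min RT; luminescence (ATP) read. qHTS concentration-response, Hill fit → AC50. Tamoxifen, doxorubicin as positive controls.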

For experiment [10], the target named is Lysosomal acid glucosylceramidase (Homo sapiens) (UniProt P04062). As to the kind of experiment: Glucocerebrosidase-p2 (AID 348; in the data active = potency below about 10 µM; note: potency is the fitted concentration of half-maximal effect). The note with it: purified GBA, blue fluorogenic substrate, 40 min. An outline of the steps:
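Normal human glucocerebrosidase (0.2 nM) with blue fluorogenic substrate (80 uM final) in citrate/phosphate pH 5.9 with 10mM sodium taurocholate, 0.01% tween-20; 40 min RT, NaOH/glycine stop; fluorescence Ex 365/Em 440; AC50 from a titration from 0.6 nM upwards.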

Experiment [11] deals with Cytochrome P450 1A2 (Homo sapiens) (UniProt P05177). As to the kind of experiment: p450-cyp1a2 (AID 410; calls by dose curve; note: potency is the fitted concentration of half-maximal effect;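 for activity change, negative = inhibition: -100% = full effect of reference inhibitor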). An outline of the steps: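 20nM CYP1A2, 100uM Luciferin-ME (=Km), 100mM KPO4; cpd 10 min RT; +NADPH regen, 60 min RT; stop/detect 20 min; luminescence. Normalized to furafylline 57 uM = full inhibition.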
In experiment [12] the target is Glucocorticoid receptor (Homo sapiens) (UniProt P04150). As to the kind of experiment: GR-EFC Redistribution (AID 451; calls by dose curve; note: potency is the fitted concentration of half-maximal effect). Conditions: CHO-K1 GR-EFC translocation, beta-gal luminescence, 2 h. An outline of the steps: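 CHO-K1 cells expressing nuclear EA and GR-ED fragments of b-gal; compounds titrated up to 46 uM final, 2 h at 37 C. GR nuclear translocation read as complemented b-gal luminescence after 1 h RT detection.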

Experiment [13] has as its target 3',5'-cyclic-AMP phosphodiesterase 4B (Homo sapiens) (UniProt Q07343). As to the kind of experiment: qHTS Assay for Inhibitors of PDE-IV (AID 607; active = well fitted activation curve with a large enough effect in the main read-out, with a control signal flat, not every such curve was filed as active; note: % of control where 0% means no effect). In outline:
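Live HEK293 cells with a modified cyclic nucleotide-gated (CNG) channel report intracellular cAMP via membrane-potential dye fluorescence (ex 535/em 590 nm). Endogenous PDE-IV was targeted. Compounds were tested at up to 22.9 uM final; RO 20-1724 100 uM served as control.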

Experiment [14] in a line: Cell Viability - Hek293 (AID 427;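 active = compounds whose dose-response curve shows a full or clear partial loss of cell viability, called from curve shape rather than a numeric limit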;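 note: potency is the fitted concentration of half-maximal effect; cells exposed to compound for 40 hours at 37 °C before reading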). Conditions: qHTS. An outline of the steps: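 AC50 values derive from Hill-modelled concentration-response of ATP-based luminescence, normalized between DMSO-only and 100 uM tamoxifen controls. Cells were exposed in complete culture medium for 40 hr at 37 °C before detection.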
A short description of experiment [15]: NFAT Signaling Pathway (AID 444).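 Note: carbachol stimulus at about its EC50 of 1 µM final; % is set by controls: 0 for no effect and ±100 for the full control effect.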 The note with it: Jurkat NFAT-bla M1, carbachol, beta-lactamase ratio, 5 h. In outline: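 Jurkat cells with NFAT-driven β-lactamase reporter and co-expressed M1 receptor, stimulated with carbachol (final 1 uM, ~EC50), compound titration, 5 h at 37 °C. CCF4 loaded 1 h at RT; 460/530 nm ratio gave %activity and AC50.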
Experiment [16] can be described thus: Cell Viability - NIH 3T3 (AID 541; active = well fitted curve in the direction sought with a large enough effect; an effect the other way counts as inactive or inconclusive;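 note: plate controls were DMSO alone for no effect and tamoxifen positive control for full effect; nearly all actives have a fitted effect of over 25% in size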). The note with it: NIH 3T3 cell viability, qHTS; activity change, negative = cytotoxicity: at 92.2 µM (top of the series). An outline of the steps:
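qHTS format; 40 hr compound exposure, 37 °C; CellTiter-Glo luminescence (cellular ATP) read-out after 20 min at RT. Decrease in ATP = cytotoxicity; AC50 from standard Hill fit.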

Experiment [17] can be described thus: Cell Viability - HUV-EC-C (AID 542; active = well fitted curve in the direction sought with a large enough effect; an effect the other way counts as inactive or inconclusive; note: % is set by controls: 0 for no effect and ±100 for the full control effect; nearly all actives have a fitted effect of over 35% in size). An outline of the steps:
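Luminescent ATP read-out (CellTiter-Glo, 20 min room temperature) after 40 hr compound treatment of HUV-EC-C cells at 37 °C. Concentration-response data fitted with the standard Hill equation to give AC50; tamoxifen and doxorubicin served as positive controls.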

A short description of experiment [18]: Cell Viability - Mesenchymal (AID 546; active = well fitted curve in the direction sought with a large enough effect; an effect the other way counts as inactive or inconclusive;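 note: cells exposed to compound for 40 hours before reading; 0% = DMSO only and -100% = 100 µM tamoxifen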). In outline: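 Human renal mesenchymal cells (glomerulus-derived), 1000 cells/well, 5 hr 37 °C pre-incubation; compound 40 hr, 37 °C; CellTiter-Glo, 20 min RT; luminescence; AC50 via Hill equation.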
Experiment [19] can be described thus: Cell Viability - Jurkat (AID 426;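 active = dose-dependent loss of cell ATP signal giving a full or clear fitted curve, ranked by lower potency value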; note: potency is the fitted concentration of half-maximal effect). Conditions: qHTS. An outline of the steps: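 Luminescent ATP read-out (CellTiter-Glo, 20 min at room temperature) after 40 hr compound exposure at 37 °C of Jurkat E6-1 cells, 5000/well. Decreased ATP taken as cytotoxicity; AC50 from standard Hill equation.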
A short description of experiment [20]: Cell Viability - SK-N-SH (AID 435; calls by dose curve;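 note: potency is the fitted concentration of half-maximal effect; compound exposure lasted 40 h at 37 °C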). Conditions: SK-N-SH neuroblastoma cell viability qHTS. In outline: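 SK-N-SH neuroblastoma cells (1500/well) treated 40 h at 37 °C in complete medium; viability read as cellular ATP by CellTiter-Glo luminescence. Normalized to DMSO and 100 uM tamoxifen; AC50 from Hill fits of qHTS concentration-response.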

Sequence of 3',5'-cyclic-AMP phosphodiesterase 4B (Homo sapiens) (Q07343 whole entry, looked up): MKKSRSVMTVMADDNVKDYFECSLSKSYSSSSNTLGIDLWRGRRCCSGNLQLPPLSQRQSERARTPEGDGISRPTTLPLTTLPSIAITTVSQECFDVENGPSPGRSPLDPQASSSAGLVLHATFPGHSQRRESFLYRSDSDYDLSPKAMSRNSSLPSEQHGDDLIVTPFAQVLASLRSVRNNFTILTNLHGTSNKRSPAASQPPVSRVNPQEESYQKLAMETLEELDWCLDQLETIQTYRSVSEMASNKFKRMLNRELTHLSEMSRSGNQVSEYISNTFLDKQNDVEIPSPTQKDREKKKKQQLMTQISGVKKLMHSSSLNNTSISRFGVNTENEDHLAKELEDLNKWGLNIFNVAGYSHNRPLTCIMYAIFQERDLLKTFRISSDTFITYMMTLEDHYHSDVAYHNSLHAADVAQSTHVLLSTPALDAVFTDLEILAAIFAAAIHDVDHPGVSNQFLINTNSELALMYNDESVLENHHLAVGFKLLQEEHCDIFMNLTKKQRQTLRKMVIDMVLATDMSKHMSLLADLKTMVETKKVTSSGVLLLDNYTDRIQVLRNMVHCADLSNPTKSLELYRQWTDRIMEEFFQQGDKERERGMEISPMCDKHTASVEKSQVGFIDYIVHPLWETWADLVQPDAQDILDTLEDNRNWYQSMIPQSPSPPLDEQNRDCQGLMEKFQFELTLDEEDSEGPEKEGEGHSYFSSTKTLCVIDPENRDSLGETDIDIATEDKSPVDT
Sequence of Cytochrome P450 1A2 (Homo sapiens) (P05177 whole entry, looked up, the tested form may be a part): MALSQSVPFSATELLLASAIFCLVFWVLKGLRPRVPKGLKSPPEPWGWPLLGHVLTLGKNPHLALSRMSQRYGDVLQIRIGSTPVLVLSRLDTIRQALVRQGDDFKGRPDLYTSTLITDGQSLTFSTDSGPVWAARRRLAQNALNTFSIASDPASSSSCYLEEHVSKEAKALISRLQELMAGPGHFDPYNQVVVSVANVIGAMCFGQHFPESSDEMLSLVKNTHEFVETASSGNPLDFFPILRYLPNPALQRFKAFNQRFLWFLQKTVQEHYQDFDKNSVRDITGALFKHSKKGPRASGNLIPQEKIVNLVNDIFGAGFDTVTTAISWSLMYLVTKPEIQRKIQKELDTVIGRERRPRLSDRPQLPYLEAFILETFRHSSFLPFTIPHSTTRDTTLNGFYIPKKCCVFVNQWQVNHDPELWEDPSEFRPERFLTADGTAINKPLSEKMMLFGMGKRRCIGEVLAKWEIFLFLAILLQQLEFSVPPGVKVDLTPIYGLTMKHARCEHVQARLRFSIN
Sequence of Glucocorticoid receptor (Homo sapiens) (P04150 whole entry, looked up, the tested form may be a part): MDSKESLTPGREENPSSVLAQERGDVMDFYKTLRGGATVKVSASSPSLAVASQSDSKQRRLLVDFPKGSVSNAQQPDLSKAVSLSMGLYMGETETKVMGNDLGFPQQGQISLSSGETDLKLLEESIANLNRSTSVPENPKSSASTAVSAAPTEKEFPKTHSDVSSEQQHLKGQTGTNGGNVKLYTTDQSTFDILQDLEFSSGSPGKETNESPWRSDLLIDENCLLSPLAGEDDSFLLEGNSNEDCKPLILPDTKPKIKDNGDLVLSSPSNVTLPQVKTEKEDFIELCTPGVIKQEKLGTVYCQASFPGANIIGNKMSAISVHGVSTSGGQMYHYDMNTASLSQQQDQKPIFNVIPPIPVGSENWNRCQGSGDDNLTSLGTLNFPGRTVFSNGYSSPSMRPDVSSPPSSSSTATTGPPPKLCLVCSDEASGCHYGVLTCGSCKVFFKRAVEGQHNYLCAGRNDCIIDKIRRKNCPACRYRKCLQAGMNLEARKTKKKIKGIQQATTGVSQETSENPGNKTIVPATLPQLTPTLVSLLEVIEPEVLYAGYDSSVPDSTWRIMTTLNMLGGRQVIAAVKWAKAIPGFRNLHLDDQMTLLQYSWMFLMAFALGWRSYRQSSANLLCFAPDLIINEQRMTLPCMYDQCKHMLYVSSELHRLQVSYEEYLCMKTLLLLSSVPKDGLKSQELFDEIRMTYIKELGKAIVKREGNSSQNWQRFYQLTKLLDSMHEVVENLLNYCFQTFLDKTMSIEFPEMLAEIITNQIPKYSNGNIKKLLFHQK
Sequence of Lysosomal acid glucosylceramidase (Homo sapiens) (P04062 whole entry, looked up): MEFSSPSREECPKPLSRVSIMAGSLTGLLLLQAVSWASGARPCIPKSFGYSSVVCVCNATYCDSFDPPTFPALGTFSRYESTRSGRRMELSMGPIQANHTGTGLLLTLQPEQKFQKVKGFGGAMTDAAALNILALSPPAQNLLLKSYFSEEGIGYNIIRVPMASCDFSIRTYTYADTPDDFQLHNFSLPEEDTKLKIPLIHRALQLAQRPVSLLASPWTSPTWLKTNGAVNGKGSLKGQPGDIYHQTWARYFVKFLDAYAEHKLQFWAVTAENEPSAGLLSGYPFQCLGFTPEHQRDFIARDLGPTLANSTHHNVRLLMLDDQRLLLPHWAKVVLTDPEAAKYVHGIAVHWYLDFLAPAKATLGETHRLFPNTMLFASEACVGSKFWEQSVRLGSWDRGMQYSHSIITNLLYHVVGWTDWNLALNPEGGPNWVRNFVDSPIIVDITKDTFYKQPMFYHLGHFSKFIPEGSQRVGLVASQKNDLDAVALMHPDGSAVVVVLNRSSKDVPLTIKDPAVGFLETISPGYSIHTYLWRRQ

As for `CC(COc1ccccc1)N(CCCl)Cc1ccccc1` (centres undefined), the call in experiment [1], in experiment [5] and in experiment [7] was inactive. For the same compound, the Potency is above 92 µM in experiment [2]; 38.6 µM (active) in experiment [3]; above 92 µM in experiment [4]; above 20.6 µM in [6]; 31.6 µM (active) in [9]. For the same compound, in [8], the activity change, negative = cytotoxicity is -85.6% (active).
Turning to `CC[C@@]1(O)C(=O)OCc2c1cc1n(c2=O)Cc2cc3c(CN(C)C)c(O)ccc3nc2-1`, the Potency in experiment [10] was above 11.4 µM; in experiment [6], above 46 µM; in [12], above 9.22 µM. In addition, the activity change, negative = inhibition is -17.9% [at 2.29 µM] in experiment [11] and 4.05% [at 11.4 µM] in experiment [7]. Moreover, the Potency result in [13] is “inactive”.
As for `N[C@@H](Cc1c[nH]c2ccc(O)cc12)C(=O)O`, the call in [1], in experiment [5], in [7], in experiment [17] and in experiment [18] was inactive. For the same compound, the Potency entry in experiment [11], in [16] and in experiment [13] was “inactive” throughout. In addition, the Potency is above 92 µM in experiment [2]; above 92 µM in experiment [14]; above 92 µM in [3]; above 92 µM in experiment [4]; above 46 µM in experiment [6]; above 46 µM in experiment [12]. Moreover, the activity change, negative = inhibition in [15] (at 38 µM (top of the series)) is -5.52%. For the same compound, the activity change, negative = cytotoxicity in [8] is -0.161%.
As to `Cc1cn([C@H]2C=C[C@@H](CO)O2)c(=O)[nH]c1=O`, the compound was called inactive in experiment [1], in experiment [5], in experiment [7], in [17] and in [18]. Besides, the Potency in experiment [2], in experiment [19], in experiment [14], in [3], in experiment [4] and in experiment [20] was above 92 µM throughout. In addition, the activity change, negative = inhibition in experiment [15] (at 17.2 µM (top of the series)) was 6.73%. Also, in experiment [8], the activity change, negative = cytotoxicity is 11.8% and 9.96%. In addition, the Potency result in [16] and in [9] was “inactive” in each case.
Take `CN1CCC(=C2c3ccccc3CC(=O)c3sccc32)CC1`: the call in experiment [1], in experiment [5] and in experiment [7] was inactive. Moreover, the Potency result in experiment [11] and in [13] was “inactive” throughout. Moreover, in experiment [15] (at 17.2 µM (top of the series)), the activity change, negative = inhibition was -94.3% (active). Also, the Potency was > 46 µM and > 20.6 µM in experiment [6]; > 46 µM and > 20.6 µM in experiment [12].
In the case of `CC(C)C(=O)Nc1ccc([N+](=O)[O-])c(C(F)(F)F)c1`, the compound was called inactive in experiment [1], in [5], in experiment [7], in experiment [17] and in [18]. Moreover, the Potency in experiment [11] was 2 µM (active) and 316 nM (active); in [19], above 92 µM; in [14], 53.5 µM; in [3], above 92 µM; in [4] it was above 92 µM. The activity change, negative = inhibition in [15] (at 17.2 µM (top of the series)) was -0.457%; in experiment [15] (at 38 µM (top of the series)), 9.16%. Also, the activity change, negative = cytotoxicity in experiment [8] is -119% (active). Moreover, the Potency entry in experiment [9] and in experiment [13] was “inactive” each time.

The values are drawn from PubChem BioAssay (NCATS).
